# The full data set covers some 8,800 targets. This sample favours those with a hit. About 0.5% of all pairs of compound and target were hits. Unmarked numbers belong to inactive results.
# What was measured:
# Experiment in all cases: log2 fold change, soluble protein after heating vs DMSO (PISA); higher = thermal stabilisation; K562 lysate, 10 uM; active = over 0.2 and 3.5 SD of the protein, either way, in both replicates (recomputed)
# dasatinib = compound: Cc1nc(Nc2ncc(C(=O)Nc3c(C)cccc3Cl)s2)cc(N2CCN(CCO)CC2)n1 [dasatinib]
# Method in brief: (§1)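 Following dounce homogenisation of K562 pellets in PBS pH 7.4 with 1 mM MgCl2, crude extract at 1 mg/mL protein was incubated for 30 min with 10 μM compound. Aliquots were then heated for 3 min over 48°C-58°C and pooled, NP-40 was added to 0.5% at 4°C, and soluble protein was recovered as the supernatant at 21,000xg for 90 min. Channel-sum-equalised TMTpro 16plex LC-MS/MS quantified this protein. Each value, from duplicates, is a log-two fold change in thermal stability relative to solvent controls.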
# [1] = compound: Cn1cc(-c2ccc3c(c2)CCN3C(=O)Cc2cccc(C(F)(F)F)c2)c2c(N)ncnc21
# Method in brief: as §1
# quisinostat = compound: Cn1cc(CNCC2CCN(c3ncc(C(=O)NO)cn3)CC2)c2ccccc21 [quisinostat]
# Method in brief: as §1
# [2] = compound: NC(=O)Nc1cc(-c2cccc(F)c2)sc1C(=O)N[C@H]1CCCNC1
# Method in brief: as §1
# [3] = compound: O=C1NC(=O)C(c2cnc3ccccn23)=C1c1cn2c3c(cc(F)cc13)CN(C(=O)N1CCCCC1)CC2
# Method in brief: as §1
# entospletinib = compound: c1cn2cc(-c3ccc4cn[nH]c4c3)nc(Nc3ccc(N4CCOCC4)cc3)c2n1 [entospletinib]
# Method in brief: as §1
# [4] = compound: NC(=O)c1cnc(N[C@@H]2CCCC[C@@H]2N)nc1Nc1cccc(-n2nccn2)c1
# Method in brief: as §1
# [5] = compound: NC1(c2ccc(-c3nc4ccn5c(=O)[nH]nc5c4cc3-c3ccccc3)cc2)CCC1
# Method in brief: as §1
# [6] = compound: NCC(=O)Nc1ccc(-n2nc(C(F)(F)F)cc2-c2ccc3c(ccc4ccccc43)c2)cc1
# Method in brief: as §1
# vorinostat = compound: O=C(CCCCCCC(=O)Nc1ccccc1)NO [vorinostat]
# Method in brief: as §1
# silmitasertib = compound: O=C(O)c1ccc2c(c1)nc(Nc1cccc(Cl)c1)c1ccncc12 [silmitasertib]
# Method in brief: as §1
# [7] = compound: Cc1nc(Nc2n[nH]c3c2CN(C(=O)N[C@H](CN(C)C)c2ccccc2)C3(C)C)c2sccc2n1
# Method in brief: as §1
# [8] = compound: Cc1ncc(-c2ccnc(Nc3ccc(S(C)(=O)=O)cc3)n2)n1C(C)C
# Method in brief: as §1
# tipifarnib = compound: Cn1cncc1[C@@](N)(c1ccc(Cl)cc1)c1ccc2c(c1)c(-c1cccc(Cl)c1)cc(=O)n2C [tipifarnib]
# Method in brief: as §1
# nilotinib = compound: Cc1cn(-c2cc(NC(=O)c3ccc(C)c(Nc4nccc(-c5cccnc5)n4)c3)cc(C(F)(F)F)c2)cn1 [nilotinib]
# Method in brief: as §1
# UniProt Q06187, sequence (Q06187 whole entry, looked up): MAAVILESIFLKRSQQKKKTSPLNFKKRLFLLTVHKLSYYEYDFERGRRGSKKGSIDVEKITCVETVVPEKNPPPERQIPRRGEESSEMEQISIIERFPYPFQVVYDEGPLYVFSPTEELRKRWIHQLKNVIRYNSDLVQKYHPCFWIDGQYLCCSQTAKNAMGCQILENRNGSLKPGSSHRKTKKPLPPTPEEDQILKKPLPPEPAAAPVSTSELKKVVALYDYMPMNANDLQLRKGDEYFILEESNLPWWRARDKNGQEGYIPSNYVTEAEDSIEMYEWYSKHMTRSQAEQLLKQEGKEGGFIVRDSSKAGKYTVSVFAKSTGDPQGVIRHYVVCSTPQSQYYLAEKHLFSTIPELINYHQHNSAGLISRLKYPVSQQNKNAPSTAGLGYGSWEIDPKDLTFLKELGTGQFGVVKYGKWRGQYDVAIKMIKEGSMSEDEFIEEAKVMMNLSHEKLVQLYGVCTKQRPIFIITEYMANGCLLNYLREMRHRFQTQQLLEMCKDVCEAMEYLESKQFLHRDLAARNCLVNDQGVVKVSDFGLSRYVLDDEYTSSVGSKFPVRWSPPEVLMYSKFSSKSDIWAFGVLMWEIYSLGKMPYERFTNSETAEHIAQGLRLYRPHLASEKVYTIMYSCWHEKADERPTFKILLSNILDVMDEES
# UniProt Q96NL8, sequence (Q96NL8 whole entry, looked up): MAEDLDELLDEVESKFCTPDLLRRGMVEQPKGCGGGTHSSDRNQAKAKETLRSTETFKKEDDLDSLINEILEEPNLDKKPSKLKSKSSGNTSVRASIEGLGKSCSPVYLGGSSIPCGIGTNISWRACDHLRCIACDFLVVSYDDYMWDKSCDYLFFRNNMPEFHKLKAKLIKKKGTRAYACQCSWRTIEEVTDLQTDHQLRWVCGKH
# UniProt Q96L58, sequence (Q96L58 whole entry, looked up): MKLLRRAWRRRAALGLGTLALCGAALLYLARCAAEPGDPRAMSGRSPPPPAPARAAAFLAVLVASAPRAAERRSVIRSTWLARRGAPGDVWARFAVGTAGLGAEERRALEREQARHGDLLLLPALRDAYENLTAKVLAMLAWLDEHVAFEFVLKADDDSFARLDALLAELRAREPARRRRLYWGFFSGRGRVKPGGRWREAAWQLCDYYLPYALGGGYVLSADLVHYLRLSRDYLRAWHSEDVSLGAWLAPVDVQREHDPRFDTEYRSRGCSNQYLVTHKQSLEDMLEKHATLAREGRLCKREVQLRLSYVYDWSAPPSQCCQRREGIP
# UniProt P13994, sequence (P13994 whole entry, looked up): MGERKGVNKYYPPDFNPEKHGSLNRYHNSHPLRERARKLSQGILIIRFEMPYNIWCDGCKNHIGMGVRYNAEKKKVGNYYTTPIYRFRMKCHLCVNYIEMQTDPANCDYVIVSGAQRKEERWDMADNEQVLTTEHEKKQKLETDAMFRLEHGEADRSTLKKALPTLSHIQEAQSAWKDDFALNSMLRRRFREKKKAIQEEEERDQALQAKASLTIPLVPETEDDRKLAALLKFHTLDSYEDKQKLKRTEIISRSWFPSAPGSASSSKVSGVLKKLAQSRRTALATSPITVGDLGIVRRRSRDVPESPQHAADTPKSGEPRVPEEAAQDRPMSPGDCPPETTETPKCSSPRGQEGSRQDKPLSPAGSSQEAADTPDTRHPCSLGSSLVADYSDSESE
# UniProt O43303, sequence (O43303 whole entry, looked up): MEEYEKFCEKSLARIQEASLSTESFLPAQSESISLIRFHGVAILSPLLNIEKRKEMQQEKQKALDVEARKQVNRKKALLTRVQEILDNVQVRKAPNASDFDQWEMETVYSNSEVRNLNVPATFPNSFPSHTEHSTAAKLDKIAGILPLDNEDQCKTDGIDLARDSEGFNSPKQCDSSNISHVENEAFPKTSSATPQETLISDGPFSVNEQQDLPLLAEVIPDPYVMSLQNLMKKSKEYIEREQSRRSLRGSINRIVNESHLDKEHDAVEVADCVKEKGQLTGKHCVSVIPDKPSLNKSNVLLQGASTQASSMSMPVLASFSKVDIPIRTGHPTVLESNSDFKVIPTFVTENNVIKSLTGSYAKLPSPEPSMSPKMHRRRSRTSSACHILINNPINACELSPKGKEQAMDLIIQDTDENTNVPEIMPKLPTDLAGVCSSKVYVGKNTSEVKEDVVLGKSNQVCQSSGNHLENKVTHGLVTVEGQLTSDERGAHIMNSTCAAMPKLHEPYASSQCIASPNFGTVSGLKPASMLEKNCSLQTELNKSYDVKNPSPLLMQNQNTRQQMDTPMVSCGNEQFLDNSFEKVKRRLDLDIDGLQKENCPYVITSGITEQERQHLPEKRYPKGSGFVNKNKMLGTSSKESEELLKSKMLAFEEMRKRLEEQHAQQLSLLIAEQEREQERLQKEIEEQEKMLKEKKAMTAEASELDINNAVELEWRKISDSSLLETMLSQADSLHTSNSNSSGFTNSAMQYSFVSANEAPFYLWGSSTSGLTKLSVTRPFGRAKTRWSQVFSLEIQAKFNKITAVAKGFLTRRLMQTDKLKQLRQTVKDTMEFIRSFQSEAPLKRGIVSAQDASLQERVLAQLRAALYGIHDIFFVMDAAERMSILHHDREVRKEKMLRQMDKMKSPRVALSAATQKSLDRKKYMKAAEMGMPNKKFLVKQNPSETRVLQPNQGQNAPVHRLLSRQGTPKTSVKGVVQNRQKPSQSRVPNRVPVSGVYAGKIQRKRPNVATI
# UniProt Q53HL2, sequence (Q53HL2 whole entry, looked up): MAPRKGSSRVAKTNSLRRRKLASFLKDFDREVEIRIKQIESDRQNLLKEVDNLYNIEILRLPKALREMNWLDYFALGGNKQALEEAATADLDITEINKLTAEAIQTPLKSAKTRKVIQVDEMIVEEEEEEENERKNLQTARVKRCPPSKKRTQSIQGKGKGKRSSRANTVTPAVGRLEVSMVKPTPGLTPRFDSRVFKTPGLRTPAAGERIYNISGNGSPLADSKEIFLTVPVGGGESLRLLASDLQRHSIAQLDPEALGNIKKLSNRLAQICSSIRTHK
# UniProt Q6ZU80, sequence (Q6ZU80 whole entry, looked up): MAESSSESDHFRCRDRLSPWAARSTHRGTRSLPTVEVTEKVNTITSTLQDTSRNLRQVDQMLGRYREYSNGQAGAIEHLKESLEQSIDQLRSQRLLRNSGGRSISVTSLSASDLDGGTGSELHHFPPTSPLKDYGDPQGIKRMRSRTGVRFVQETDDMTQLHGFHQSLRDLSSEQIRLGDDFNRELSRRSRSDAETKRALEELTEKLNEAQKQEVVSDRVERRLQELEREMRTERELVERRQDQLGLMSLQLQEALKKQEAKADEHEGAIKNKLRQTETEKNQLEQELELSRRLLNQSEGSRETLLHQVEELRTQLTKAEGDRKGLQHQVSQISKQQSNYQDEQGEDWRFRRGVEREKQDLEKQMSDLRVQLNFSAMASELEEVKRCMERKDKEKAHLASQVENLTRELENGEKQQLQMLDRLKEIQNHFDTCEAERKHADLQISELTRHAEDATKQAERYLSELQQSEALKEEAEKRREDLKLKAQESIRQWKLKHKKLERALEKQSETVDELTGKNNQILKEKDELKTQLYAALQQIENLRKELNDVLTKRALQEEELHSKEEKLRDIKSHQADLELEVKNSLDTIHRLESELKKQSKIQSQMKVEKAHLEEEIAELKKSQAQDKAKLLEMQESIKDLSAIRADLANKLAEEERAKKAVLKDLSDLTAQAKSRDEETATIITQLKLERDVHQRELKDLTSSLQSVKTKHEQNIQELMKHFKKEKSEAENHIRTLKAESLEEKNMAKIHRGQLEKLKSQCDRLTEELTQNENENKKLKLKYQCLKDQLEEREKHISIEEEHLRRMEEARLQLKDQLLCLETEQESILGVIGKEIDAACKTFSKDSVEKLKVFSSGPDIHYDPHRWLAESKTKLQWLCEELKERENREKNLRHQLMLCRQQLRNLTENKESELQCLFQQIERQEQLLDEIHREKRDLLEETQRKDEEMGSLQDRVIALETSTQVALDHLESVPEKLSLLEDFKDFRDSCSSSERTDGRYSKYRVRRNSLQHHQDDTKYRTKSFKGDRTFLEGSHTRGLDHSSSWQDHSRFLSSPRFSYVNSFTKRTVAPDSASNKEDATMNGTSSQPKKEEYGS
# UniProt P0DMB2, sequence (P0DMB2 whole entry, looked up): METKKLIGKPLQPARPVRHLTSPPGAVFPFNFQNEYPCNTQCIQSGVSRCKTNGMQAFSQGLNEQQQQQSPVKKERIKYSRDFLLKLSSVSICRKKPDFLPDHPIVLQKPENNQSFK
# UniProt Q1RMZ1, sequence (Q1RMZ1 whole entry, looked up): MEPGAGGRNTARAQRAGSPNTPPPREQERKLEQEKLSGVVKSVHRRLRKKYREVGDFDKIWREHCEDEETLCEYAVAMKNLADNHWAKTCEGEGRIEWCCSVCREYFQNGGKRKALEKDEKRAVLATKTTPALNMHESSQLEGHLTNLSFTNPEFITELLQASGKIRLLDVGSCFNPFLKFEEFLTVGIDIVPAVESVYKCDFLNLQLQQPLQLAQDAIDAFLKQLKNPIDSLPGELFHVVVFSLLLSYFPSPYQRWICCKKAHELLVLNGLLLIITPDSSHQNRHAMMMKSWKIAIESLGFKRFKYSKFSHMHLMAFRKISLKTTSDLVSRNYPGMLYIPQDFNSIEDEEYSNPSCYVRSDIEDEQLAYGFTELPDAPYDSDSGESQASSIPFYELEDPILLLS
# UniProt Q16581, sequence (Q16581 whole entry, looked up): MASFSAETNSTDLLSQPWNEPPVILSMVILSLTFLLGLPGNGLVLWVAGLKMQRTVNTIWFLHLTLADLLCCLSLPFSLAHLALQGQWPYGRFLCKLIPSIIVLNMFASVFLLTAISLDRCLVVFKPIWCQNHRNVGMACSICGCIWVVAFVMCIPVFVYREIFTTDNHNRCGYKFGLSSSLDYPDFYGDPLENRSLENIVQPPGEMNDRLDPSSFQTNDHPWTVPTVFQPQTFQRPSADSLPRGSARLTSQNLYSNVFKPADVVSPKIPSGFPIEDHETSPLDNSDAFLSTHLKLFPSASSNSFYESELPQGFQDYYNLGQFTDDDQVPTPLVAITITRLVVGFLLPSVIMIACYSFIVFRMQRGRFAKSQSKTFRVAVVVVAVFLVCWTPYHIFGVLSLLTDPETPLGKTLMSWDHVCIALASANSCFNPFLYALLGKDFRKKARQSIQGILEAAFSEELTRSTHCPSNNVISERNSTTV
Target,log2 fold change (dasatinib),log2 fold change [1],log2 fold change (quisinostat),log2 fold change [2],log2 fold change [3],log2 fold change (entospletinib),log2 fold change [4],log2 fold change [5],log2 fold change [6],log2 fold change (vorinostat),log2 fold change (silmitasertib),log2 fold change [7],log2 fold change [8],log2 fold change (tipifarnib),log2 fold change (nilotinib)
ATPSCKMT (UniProt Q6P4H8),0.052,-0.021,0.018,0.001,0,0.105,,,,,,,,,
AUH (UniProt Q13825),-0.274,0.14,-0.002,-0.018,-0.063,-0.11,0.193,-0.066,0.1,-0.068,0.017,,,,
ATG4D (UniProt Q86TL0),-0.037,-0.57 (active),-0.085,0.084,0.117,0.004,,,,,,,,,
CCDC130 (UniProt P13994),,,-0.583,-0.183,-0.306,-0.076,,0.259,,-0.003,0.173,,,,
CCP110 (UniProt O43303),0.063,-0.01,-0.062,0.107,-0.124,0.045,,0.055,-0.033,-0.102,-0.131,,,,
CDAN1 (UniProt H3BPZ6),,,0.093,0.056,0.006,,,,,,,,,,
BRAF (UniProt P15056),,0.002,-0.173,0.018,-0.008,0.037,0.007,,-0.001,-0.339,0.061,0.011,-0.043,-0.006,
CDKN1B (UniProt P46527),0.021,0.034,0.393 (active),-0.122,-0.067,-0.028,-0.035,0.045,0.062,-0.011,0.048,,,,
CAPNS1 (UniProt U3KPR7),,,,,,,-0.214,,,,,-0.416,0.226,0.161,-0.166
ATXN2 (UniProt F8WB06),-0.074,-0.053,,,,,,,,,,,,,
C8orf88 (UniProt P0DMB2),0.07,-0.134,-0.042,-0.011,0.024,,,0.084,,-0.455 (active),0.056,,,,
C3AR1 (UniProt Q16581),,,0.065,-0.033,-0.013,,,,,,,0.286,-0.111,-0.036,-0.026
CEP128 (UniProt Q6ZU80),-0.168,0.041,,,,-0.081,,,0.017,,,,,,
ATXN2 (UniProt F8WB05),0.035,-0.058,-0.208,-0.025,0.115,-0.016,0.025,-0.394,0.013,0.011,0.271,,,,
CARHSP1 (UniProt H3BNU9),,,,,,,-0.059,,,,,0.149,0.238,0.108,-0.196
ATE1 (UniProt O95260),,,0.019,-0.093,0.028,,0.026,,,,,,,,
CDK2 (UniProt P24941),0.018,0.01,-0.077,0.005,0.202,0.039,0.067,-0.012,-0.02,0.006,0.248,,,0.011,-0.01
CDKL5 (UniProt O76039),-0.095,0.188,-0.283,-0.002,0.011,0.017,0.069,,0.037,,,,,,
CDCA8 (UniProt Q53HL2),0.012,-0.011,,,,0.112,,-0.051,0.066,0.13,-0.093,-0.002,-0.277,0.046,0.03
BMT2 (UniProt Q1RMZ1),,,,,,,,,,,,-0.923 (active),0.134,0,0.172
B3GALT6 (UniProt Q96L58),-0.148,0.233,-0.086,0.137,0.071,,,-0.174,,0.218,-0.029,,,,
C8orf37 (UniProt Q96NL8),0.083,0.056,0.004,-0.01,0.008,-0.035,0.298,0.029,0.206,0.084,0.044,,,,
CDC14A isoform 2 (UniProt Q9UNH5),,,-0.174,0.083,-0.11,,0.101,,,,,0.07,-0.001,-0.019,-0.076
"CHD4, A0A2R8Y521",-0.09,-0.247,,,,-0.313,-0.174,,,,,-0.088,-0.156,0.391,-0.125
BTK isoform 2 (UniProt Q06187),,-0.005,-0.05,0.294 (active),0.012,0.3,0.032,-0.049,0.439 (active),-0.322 (active),0.066,-0.002,0.015,-0.021,0.016
BICRA (UniProt Q9NZM4),0.088,-0.1,0.037,-0.004,-0.076,,0.054,-0.382,,0.11,-0.203,,,,
CAD (UniProt H7BZB3),,,,,,-0.008,,0.551 (active),0.113,-0.54,-0.006,,,,
BTRC (UniProt Q9Y297),,,,,,-0.004,0.059,0.031,0.03,-0.342 (active),0.035,0.02,-0.003,0.02,0.006
CCAR2 (UniProt G3V119),,,,,,,-0.015,,,,,,,,

# Reference: the supplement of paper PMC10849652
